# According to PubChem BioAssay (Tox21):
# “And” between values parts separate entries of the source, which are not always exact repeats. Identical values can stand only once. Inconclusive results are not listed. Where a call stands in place of a potency, no number is given. More than one record can exist for a structure, and the calls need not agree. The source made the active and inactive calls. Unless noted, calls follow the shape of the dose curve; as a rule, active = well fitted curve in the direction sought with a large enough effect in the repeat runs; inconclusive = weak or mixed curves; inactive = no such curve, though single readings can be large; an effect the other way counts as inactive or inconclusive.
# Legend:
# [1] = qHTS assay to identify small molecule antagonists of the vitamin D receptor (VDR) signaling pathway - cell viability counter screen (AID 743225); also: nearly all actives have a fitted effect of over 50% in size; also: potency is read from the fitted curve at half-maximal effect
# Summary of the method: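 Viability counter screen run in the same wells as the beta-lactamase reporter assay: HEK 293T VDR-UAS-bla cells, 16 h compound exposure at 37C with 3 nM (final) 1-alpha,25-dihydroxyvitamin D3. CellTiter-Glo luminescence, 30 min, room temperature.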
# [2] = qHTS assay to identify small molecule agonists of the NFkB signaling pathway - cell viability counter screen (AID 1159515; calls by dose curve; also: series mostly up to about 61 µM; nearly all actives have a fitted effect of over 55% in size)
# Summary of the method: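 Luminescence from CellTiter-Glo (30 min, room temperature) gives viability, measured in the same wells as the beta-lactamase reporter read. Cells were NFkB-bla ME-180, 2,000 per well, treated 5 hr with compounds.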
# [3] = qHTS assay to identify small molecule agonists of the AP-1 signaling pathway - cell viability counter screen (AID 1159525; calls by dose curve; also: nearly all actives have a fitted effect of over 55% in size; also: potency is read from the fitted curve at half-maximal effect)
# Summary of the method: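 ME-180 AP-1-bla, 2500 cells/well, Opti-MEM + 0.5% dialyzed FBS; overnight 37 °C; cpd 15-pt titration, 5 h 37 °C; CellTiter-Glo 30 min RT; luminescence read; normalised to TOAB and DMSO controls.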
# [4] = qHTS assay to identify small molecule antagonists of the retinoid acid receptor (RAR) signaling pathway - cell viability counter screen (AID 1159551); also: nearly all actives have a fitted effect of over 35% in size
# Summary of the method: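 Luminescent ATP quantitation (CellTiter-Glo) gave cell viability in C3RL4 cells exposed to test chemicals for 6 h at 37 C alongside 1 uM final retinol.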
# [5] = qHTS assay to identify small molecule agonists of the vitamin D receptor (VDR) signaling pathway - cell viability counter screen (AID 743224); also: nearly all actives have a fitted effect of over 50% in size; also: potency is read from the fitted curve at half-maximal effect
# Summary of the method: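 Luminescence from CellTiter-Glo, read after 30 min at room temperature, reports viability of VDR-bla cells treated with compounds for 16 h at 37C in the wells used for the beta-lactamase FRET read.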
# [6] = qHTS assay to identify small molecule agonists of the endoplasmic reticulum stress response signaling pathway (AID 1159516; active = well fitted activation curve with a large enough effect in the signal ratio in the repeat runs, not every such curve was filed as active; the % refers to the signal ratio)
# Summary of the method: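 Read-out is beta-lactamase cleavage of a FRET substrate (405 nm excitation; 460 and 530 nm emissions) in ESRE-bla HeLa cells after a 5 hr compound exposure at 37 C. Substrate incubation ran 2 hr at room temperature.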
# [7] = qHTS assay to identify small molecule agonists of the endoplasmic reticulum stress response signaling pathway - cell viability counter screen (AID 1159517; calls by dose curve;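 also: HeLa cells carrying an ER stress response element beta-lactamase reporter; series mostly up to about 61 µM; nearly all actives have a fitted effect of over 50% in size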)
# Summary of the method: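 CellTiter-Glo was added to wells already read for beta-lactamase FRET, and luminescence was recorded 30 min later. Cells: ESRE-bla HeLa, 1,500 per well, compound exposure 5 hr at 37 C.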
# [8] = qHTS assay to identify small molecule antagonists of the retinoid-related orphan receptor gamma (ROR-gamma) signaling pathway - cell viability counter screen (AID 1159520); also: nearly all actives have a fitted effect of over 50% in size; also: potency is read from the fitted curve at half-maximal effect
# Summary of the method: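 Tet-on ROR gamma CHO cells (1,000/well) were plated 4 hr, given compounds in DMSO for 2 hr at 37 C, then induced with 1 uM final doxycycline for 16 hr. Viability was read as ATP by CellTiter-Glo luminescence after 30 min.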
# [9] = biological target: Nuclear receptor ROR-gamma (Homo sapiens) (UniProt P51449); assay: qHTS assay to identify small molecule antagonists of the retinoid-related orphan receptor gamma (ROR-gamma) signaling pathway (AID 1159521; also: nearly all actives have a fitted effect of over 50% in size; also: potency is read from the fitted curve at half-maximal effect)
# Summary of the method: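 Luminescence readout (ONE-Glo, 30 min RT) after 16 h doxycycline induction; loss of signal scored as antagonism. CHO cells with TET-inducible RORγ and RORE-LUC reporter; compounds added 2 h before 1 uM final doxycycline.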
# [10] = qHTS assay to identify small molecule agonists of the AP-1 signaling pathway (AID 1159526; calls by dose curve)
# [11] = biological target: Retinoic acid receptor RXR-alpha (Homo sapiens) (UniProt P19793); assay: qHTS assay to identify small molecule agonists of the RXR signaling pathway (AID 1159527; calls by dose curve; also: nearly all actives have a fitted effect of over 35% in size)
# Sequence of Retinoic acid receptor RXR-alpha (Homo sapiens) (P19793 whole entry, looked up): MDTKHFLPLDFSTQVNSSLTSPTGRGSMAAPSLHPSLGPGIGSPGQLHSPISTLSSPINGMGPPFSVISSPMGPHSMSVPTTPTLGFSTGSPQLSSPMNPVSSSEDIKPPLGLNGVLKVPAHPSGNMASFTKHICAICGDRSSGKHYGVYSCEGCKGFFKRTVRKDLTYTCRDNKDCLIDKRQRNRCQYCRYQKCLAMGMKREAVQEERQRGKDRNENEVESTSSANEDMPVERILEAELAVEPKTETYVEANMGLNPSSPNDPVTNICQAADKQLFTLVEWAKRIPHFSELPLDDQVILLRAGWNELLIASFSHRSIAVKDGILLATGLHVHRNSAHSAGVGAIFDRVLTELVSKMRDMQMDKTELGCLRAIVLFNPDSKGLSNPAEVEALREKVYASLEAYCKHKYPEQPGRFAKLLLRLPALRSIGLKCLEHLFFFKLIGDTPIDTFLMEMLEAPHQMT
# Summary of the method: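 Agonist mode; 9-cis retinoic acid positive control. HEK 293T UAS-bla reporter cells, 2% charcoal-stripped FBS, 16 hr compound exposure at 37 C/5% CO2. LiveBLAzer B/G FRET substrate 2 hr RT; ex 405, em 460/530 nm.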
# [12] = qHTS assay to identify small molecule agonists of the RXR signaling pathway - cell viability counter screen (AID 1159529); also: nearly all actives have a fitted effect of over 50% in size; also: potency is read from the fitted curve at half-maximal effect
# Summary of the method: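 Luminescence from CellTiter-Glo (30 min, RT) measured viability in the same wells as the beta-lactamase reporter readout. Cells: GeneBLAzer RXR-alpha HEK 293T, 2% charcoal-stripped FBS. Compound exposure 16 hr, 37 C.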
# [13] = qHTS assay to identify small molecule antagonists of the retinoic acid receptor (RAR) signaling pathway (AID 1159552; also: nearly all actives have a fitted effect of over 50% in size; also: potency is read from the fitted curve at half-maximal effect)
# Summary of the method: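 Luminescence from a RARE luciferase reporter in C3RL4 cells served as read-out. Cells received compounds together with 1 uM final retinol and incubated 6 hr at 37 C before detection reagent was added for 30 min at room temperature.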
# [14] = qHTS assay to identify small molecule agonists of the retinoic acid receptor (RAR) signaling pathway (AID 1159553); also: potency is read from the fitted curve at half-maximal effect
# Summary of the method: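 Luminescence from a RARE-driven luciferase reporter in C3RL4 cells served as the read-out, measured after 30 min with detection reagent at room temperature. Compounds in DMSO were applied for 6 hr at 37 C following overnight seeding.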
# [15] = qHTS assay to identify small molecule antagonists of the estrogen related receptor (ERR) signaling pathway - cell viability counter screen (AID 1224818);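 also: series mostly up to about 46 µM; viability measured after 17.5 h of compound exposure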
# Summary of the method: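 Multiplexed counter screen to separate cytotoxic compounds from true ERR modulators. ERR cells received DMSO-dissolved compounds after a 6 h pre-incubation, were exposed 17.5 h at 37 C, then assayed with CellTiter-Fluor fluorescence.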
# [16] = qHTS assay to identify small molecule agonists of the estrogen related receptor (ERR) signaling pathway (AID 1224820)
# Summary of the method: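 ERR reporter cell line (from NTP), 2,000 cells/well, incubated 6 h before compound addition, then 18 h at 37 C. Luminescence measured 30 min after One-Glo reagent at room temperature.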
# [17] = system: estrogen-related receptor alpha (ERRalpha) with PGC-1alpha coactivator, human; assay: qHTS assay to identify small molecule antagonists of the estrogen related receptor signaling pathway with the pleiotropic PPARgamma coactivator (PGC) (AID 1224821; calls by dose curve)
# Summary of the method: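 PGC/ERR reporter cell line, plated 6 h before compound addition, then exposed 18 h at 37 °C. Luciferase activity read by luminescence 30 min after One-Glo addition; decrease indicates antagonism.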
# [18] = qHTS assay to identify small molecule agonists of the estrogen related receptor signaling pathway with the pleiotropic PPARgamma coactivator (PGC) (AID 1224823)
# Summary of the method: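 PGC/ERR reporter cells seeded 6 h, then exposed to compounds (23 nL in DMSO) for 18 h at 37 C. One-Glo luciferase luminescence read after 30 min at room temperature.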
Compound,Potency [1],Potency [2],Potency [3],Potency [4],Potency [5],outcome [6],Potency [7],Potency [8],Potency [9],Potency [10],Potency [11],Potency [12],Potency [13],Potency [14],Potency [15],outcome [16],Potency [17],outcome [18]
O=C(Nc1cccc(Cl)c1)OCC#CCCl,54.9 µM (active),inactive,inactive,inactive,–,–,–,–,–,–,–,–,–,–,–,–,–,–
CCC(C)(C)C1CCCCC1OC(C)=O (centres undefined),inactive,–,–,inactive,38.9 µM (active),inactive,inactive,inactive,inactive,inactive,inactive,–,–,–,–,–,–,–
CCCCCCCC(=O)[O-].CCCCCCCC(=O)[O-].[Zn+2],inactive,–,inactive,inactive,inactive,inactive,inactive,inactive,inactive,inactive,inactive,–,–,–,–,–,–,–
CC(=O)OCC(C)OC(C)=O (centres undefined),inactive,–,inactive,inactive,–,inactive,inactive,inactive,inactive,inactive,inactive,inactive,inactive,–,–,–,–,–
NNC(=O)c1cccc(C(=O)NN)c1,inactive,–,inactive,inactive,inactive,inactive,inactive,inactive,inactive,inactive,inactive,inactive,inactive,–,–,–,–,–
NC(=O)CC[C@@H]1NC(=O)[C@H](Cc2ccccc2)NC(=O)[C@H](Cc2ccc(O)cc2)NC(=O)CCSSC[C@@H](C(=O)N2CCC[C@H]2C(=O)N[C@@H](CCCN=C(N)N)C(=O)NCC(N)=O)NC(=O)[C@H](CC(N)=O)NC1=O,inactive,–,inactive,inactive,inactive,inactive,inactive,inactive,inactive,inactive,inactive,inactive,–,inactive,–,–,–,–
COC(=O)C1=C(C)NC(C)=C(C(=O)OCC(C)C)C1c1ccccc1[N+](=O)[O-] (centres undefined),inactive,–,24.5 µM (active) and inactive,inactive,27.5 µM (active),inactive,inactive,43.3 µM (active) and inactive,–,inactive,–,–,48.6 µM (active),inactive,–,–,–,–
O=C(c1ccc(O)cc1O)c1ccc(O)cc1O,inactive,–,inactive,inactive,inactive,inactive,inactive,inactive,inactive,inactive,inactive,inactive,inactive,–,–,–,–,–
CCCC1O[C@@H]2C[C@H]3[C@@H]4CCC5=CC(=O)C=C[C@]5(C)[C@H]4[C@@H](O)C[C@]3(C)[C@]2(C(=O)CO)O1 (some centres undefined),inactive,–,inactive,inactive,inactive,inactive,inactive,inactive,48.6 µM (active),–,–,inactive,48.6 µM (active),inactive,inactive,inactive,inactive,inactive
Cc1cc(N)c(S(=O)(=O)O)cc1Cl,inactive,–,inactive,inactive,inactive,inactive,inactive,inactive,inactive,inactive,inactive,–,–,inactive,–,–,–,–
O=c1cc(-c2ccc(O)cc2)oc2cc(O)cc(O)c12,inactive,–,inactive,–,inactive,inactive,inactive,inactive,–,–,–,inactive,inactive,1.56 µM (active),–,–,–,–
C/C=C(\C)C(=O)OCc1ccccc1,inactive,–,inactive,inactive,–,inactive,inactive,inactive,inactive,inactive,inactive,inactive,–,–,–,–,–,–
c1ccc(CSCc2ccccc2)cc1,inactive,–,inactive,inactive,inactive,inactive,inactive,inactive,inactive,inactive,inactive,inactive,inactive,–,–,–,–,–
Oc1ccc(Cl)cc1Sc1cc(Cl)ccc1O,30.8 µM (active),inactive,–,–,21.8 µM (active) and 23.7 µM (active),–,–,–,19.3 µM (active) and 13.3 µM (active),–,–,43.6 µM (active),26.6 µM (active),inactive,–,–,–,–
CCCCCOC(=O)CCCC,inactive,–,–,inactive,–,inactive,inactive,inactive,inactive,inactive,inactive,inactive,inactive,inactive,–,–,–,–
NC(=NCCCCCCN=C(N)/N=C(\N)Nc1ccc(Cl)cc1)/N=C(\N)Nc1ccc(Cl)cc1,35.3 µM (active) [middle of 4 runs],–,34.3 µM (active) and inactive,inactive,–,inactive,–,54 µM (active) and 54.2 µM (active) and inactive,–,inactive,–,–,–,–,–,–,–,–
Cc1ccc(O)c(C(C)(C)C)c1,21.8 µM (active),–,–,inactive,19.5 µM (active),inactive,inactive,inactive,inactive,–,inactive,–,–,–,–,–,–,–
